Compounds without any hit were thinned out: in the full panel of roughly 83,000, 20% have a hit.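 48-hour exposure, single concentration, 96-well plates; percent growth endpoint where 0 means no net growth. Active: below 10.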 Calls of active or inactive are those of the source.
Key:
Experiment in all cases: NCI-60 one-dose screen, 48 h (100 = growth as untreated, 0 = no growth, -100 = all killed)
Settings in all cases: 10 µM
NCI-H23 lung = test system: NCI-H23 lung
NCI-H226 lung = test system: NCI-H226 lung
NCI-H322M lung = test system: NCI-H322M lung
HOP-62 NSCLC = test system: HOP-62 NSCLC
NCI-H460 lung = test system: NCI-H460 lung
HOP-92 NSCLC = test system: HOP-92 NSCLC
NCI-H522 lung = test system: NCI-H522 lung
A549/ATCC NSCLC = test system: A549/ATCC NSCLC
786-0 renal = test system: 786-0 renal
COLO 205 colon = test system: COLO 205 colon
DU-145 prostate = test system: DU-145 prostate
K-562 leukemia = test system: K-562 leukemia
MALME-3M melanoma = test system: MALME-3M melanoma
RXF 393 renal = test system: RXF 393 renal
SF-268 CNS = test system: SF-268 CNS
SF-295 CNS = test system: SF-295 CNS
SF-539 CNS = test system: SF-539 CNS
UACC-257 melanoma = test system: UACC-257 melanoma
M14 melanoma = test system: M14 melanoma
MDA-MB-231 breast = test system: MDA-MB-231 breast

Measured: growth

Cc1nn(-c2ccccc2)c2ncn(CC(=O)N/N=C/c3c[nH]c4ccccc34)c(=O)c12
inactive: NCI-H23 lung 95.4% | NCI-H226 lung 93.1% | NCI-H322M lung 93.5% | HOP-62 NSCLC 95.6% | NCI-H460 lung 92.9% | HOP-92 NSCLC 80.5% | NCI-H522 lung 89% | A549/ATCC NSCLC 85.4% | 786-0 renal 88% | COLO 205 colon 109% | DU-145 prostate 99.6% | K-562 leukemia 84.2% | MALME-3M melanoma 69% | RXF 393 renal 89.5% | SF-268 CNS 73.5% | SF-295 CNS 88.7% | SF-539 CNS 84.6% | UACC-257 melanoma 94.3% | M14 melanoma 92.3%

O=C1Nc2cc(Cl)ccc2/C1=C/c1cccc(OCc2ccc(Br)cc2F)c1
active: NCI-H460 lung 0.927% | HOP-92 NSCLC 6.98% | NCI-H522 lung -2.73% | COLO 205 colon 3.13% | DU-145 prostate 4.44% | K-562 leukemia 1.92% | RXF 393 renal -15.1% | SF-268 CNS 9.99% | SF-295 CNS 5.06% | SF-539 CNS -6.14% | M14 melanoma -32.6%
inactive: NCI-H23 lung 28.5% | NCI-H226 lung 37.4% | NCI-H322M lung 54% | HOP-62 NSCLC 11.1% | A549/ATCC NSCLC 29.7% | 786-0 renal 17.9% | MALME-3M melanoma 33.8% | UACC-257 melanoma 45.9%

CC(C)NC(=O)c1cc(-c2ccc(NC(=O)Nc3ccc(N4CCN(C)CC4)c(C(F)(F)F)c3)cc2)nc2cccnc12
active: NCI-H23 lung -84.6% | NCI-H226 lung -69.1% | NCI-H322M lung -90.6% | HOP-62 NSCLC -88.4% | NCI-H460 lung -61.7% | HOP-92 NSCLC -74.8% | NCI-H522 lung -90.8% | A549/ATCC NSCLC -78.9% | 786-0 renal -93.8% | COLO 205 colon -81.1% | DU-145 prostate -88.7% | MALME-3M melanoma -96.3% | MDA-MB-231 breast -91.6% | RXF 393 renal -89.8% | SF-268 CNS -42.9% | SF-295 CNS -96.5% | SF-539 CNS -100% | UACC-257 melanoma -88.6% | M14 melanoma -86.6%

O=C1Nc2cc(Cl)ccc2/C1=C/c1cccc(OCc2ccccc2)c1
inactive: NCI-H23 lung 11.9% | NCI-H226 lung 21.9% | NCI-H322M lung 29.5%
active: HOP-62 NSCLC 0.755% | NCI-H460 lung 3.73% | HOP-92 NSCLC -6.89% | NCI-H522 lung -63% | A549/ATCC NSCLC 5.95% | 786-0 renal -12% | COLO 205 colon -22.8% | DU-145 prostate 3.5% | K-562 leukemia 5.55% | MALME-3M melanoma 7.06% | RXF 393 renal -3.3% | SF-268 CNS -11.4% | SF-295 CNS 1.81% | SF-539 CNS -56.8% | UACC-257 melanoma 1.39% | M14 melanoma -18.1%

COC1CC(Cn2cc(COc3ccc4ccc(=O)oc4c3)nn2)C(OCc2ccccc2)C(OCc2ccccc2)C1OCc1ccccc1 (configuration not stated)
inactive: NCI-H23 lung 95.1% | NCI-H226 lung 92.8% | NCI-H322M lung 106% | HOP-62 NSCLC 98.9% | NCI-H460 lung 113% | HOP-92 NSCLC 80.3% | NCI-H522 lung 92.4% | A549/ATCC NSCLC 92.3% | 786-0 renal 102% | COLO 205 colon 121% | DU-145 prostate 101% | MALME-3M melanoma 106% | MDA-MB-231 breast 99.7% | RXF 393 renal 80.1% | SF-268 CNS 122% | SF-295 CNS 102% | SF-539 CNS 102% | UACC-257 melanoma 110% | M14 melanoma 102%

CNC(=O)c1cc(-c2ccc(NC(=O)Nc3ccc(C)cc3)cc2)nc2cccnc12
inactive: NCI-H23 lung 101% | NCI-H226 lung 61.4% | NCI-H322M lung 96.6% | HOP-62 NSCLC 90.6% | NCI-H460 lung 105% | HOP-92 NSCLC 64.6% | NCI-H522 lung 87.5% | A549/ATCC NSCLC 98.1% | 786-0 renal 104% | COLO 205 colon 115% | DU-145 prostate 109% | MALME-3M melanoma 109% | MDA-MB-231 breast 93.3% | RXF 393 renal 100% | SF-268 CNS 104% | SF-295 CNS 95.6% | SF-539 CNS 99% | UACC-257 melanoma 123% | M14 melanoma 116%

O=C(NCCCCC(c1ccc(F)cc1)c1ccc(F)cc1)NCCCc1cccnc1
inactive: NCI-H23 lung 24% | NCI-H226 lung 41.2% | NCI-H322M lung 64.8% | HOP-62 NSCLC 56.2% | NCI-H460 lung 28.8% | HOP-92 NSCLC 19.4% | NCI-H522 lung 16.8% | A549/ATCC NSCLC 27.2% | 786-0 renal 47.7% | DU-145 prostate 22% | MDA-MB-231 breast 44.8% | RXF 393 renal 30.8% | SF-268 CNS 52.4% | SF-295 CNS 18.5% | UACC-257 melanoma 25.8%
active: COLO 205 colon -12.1% | MALME-3M melanoma -13% | SF-539 CNS 0.987% | M14 melanoma -20.2%

COc1ccc2nc(Cl)c(-c3cc(-c4ccccc4)nc(N)n3)cc2c1
inactive: NCI-H23 lung 37.7% | NCI-H226 lung 27.1% | NCI-H322M lung 60.7% | HOP-62 NSCLC 40.8% | HOP-92 NSCLC 48.5% | NCI-H522 lung 46.8% | A549/ATCC NSCLC 72.7% | COLO 205 colon 53.7% | DU-145 prostate 33.3% | MALME-3M melanoma 61% | SF-268 CNS 58.8% | SF-295 CNS 30.4% | UACC-257 melanoma 71.6% | M14 melanoma 44.1%
active: NCI-H460 lung 3.53% | 786-0 renal 4.34% | K-562 leukemia 0.267% | RXF 393 renal -19.8% | SF-539 CNS -45.6%
